The source of these data is PubChem BioAssay AID1479148 (National Center for Advancing Translational Sciences (NCATS), 2020).

Inconclusive results are not listed. Calls of active or inactive are those of the source. Calls follow the shape of the full dose curve.

This experiment can be described thus: Confirmatory qHTS for inhibitors of SARS-S pseudo-typed particle cell entry. The following applies: SARS-S pseudotyped particle cell entry, reporter luminescence; series mostly up to 57.1 µM; activity change, negative = inhibition: at the top concentration. Background: Quantitative high-throughput screening tests each substance at several concentrations.
As for `O=C(O)c1cc(O)c2c(c1)[C@H]([C@H]1c3cc(C(=O)O)cc(O)c3C(=O)c3c(O[C@@H]4O[C@H](CO)[C@@H](O)[C@H](O)[C@H]4O)cccc31)c1cccc(O[C@@H]3O[C@H](CO)[C@@H](O)[C@H](O)[C@H]3O)c1C2=O`, the “activity change, negative = inhibition” value is -58.3% [at 33 µM] (inactive). As for `COC(=O)C[C@](O)(CCCC(C)(C)O)C(=O)O[C@@H]1C(OC)=C[C@]23CCCN2CCc2cc4c(cc2[C@H]13)OCO4`, the Potency is 1.52 µM (active).

For `CCc1c2c(nc3ccc(OC(=O)N4CCC(N5CCCCC5)CC4)cc13)-c1cc3c(c(=O)n1C2)COC(=O)[C@]3(O)CC`, the “activity change, negative = inhibition” value is -64% (inactive). Take `C[C@@H]1CCO[C@H]2Cn3cc(C(=O)NCc4ccc(F)cc4F)c(=O)c(O)c3C(=O)N12`: the Potency was 0.0096 µM (active). Same read-out and setting: for `C=C1c2c(Cl)ccc(O)c2C(O)=C2C(=O)[C@@]3(O)C(O)=C(C(N)=O)C(=O)[C@@H](N(C)C)[C@@H]3[C@@H](O)[C@H]12` the value was 15.2 µM (active). `C/C=C(/C)C(=O)O[C@H]1C(C)=CC23C(=O)C(C=C(CO)[C@@H](O)[C@]12O)[C@H]1[C@@H](C[C@H]3C)C1(C)C` (stereo partly drawn): the Potency was 0.0121 µM (active). `CCN(CC)CCNC(=O)c1c(C)[nH]c(/C=C2\C(=O)Nc3ccc(F)cc32)c1C`: the Potency is 6.07 µM (active). Consider `COc1cc(N)c(Cl)cc1C(=O)NC1CCN(CCCOc2ccc(F)cc2)CC1OC` (stereo not drawn), for which the “activity change, negative = inhibition” value is -27% (inactive).

Consider `COc1cc([C@@H]2c3cc4c(cc3C(O[C@@H]3O[C@@H]5CO[C@@H](c6cccs6)OC5[C@H](O)[C@H]3O)C3COC(=O)[C@@H]32)OCO4)cc(OC)c1O` (stereo partly drawn), for which the Potency was 1.08 µM (active). Still for that read-out and setting: for `CO[C@@]12[C@H](COC(N)=O)C3=C(C(=O)C(C)=C(N)C3=O)N1C[C@@H]1N[C@@H]12` the value was 6.07 µM (active); for `CC(C)(C)C(=O)OCOP(=O)(COCCn1cnc2c(N)ncnc21)OCOC(=O)C(C)(C)C`, 0.0383 µM (active); for `N#CC(c1ccc(Cl)cc1)c1c(Cl)cc(-n2ncc(=O)[nH]c2=O)cc1Cl` (stereo not drawn), 19.2 µM (active). Consider `CN(C)CC/C=C1\c2ccccc2Sc2ccc(Cl)cc21`, for which the Potency was 21.5 µM (active).

Consider `CC(C)OC(=O)OCOP(=O)(CO[C@H](C)Cn1cnc2c(N)ncnc21)OCOC(=O)OC(C)C`, for which the Potency is 0.0429 µM (active). `CC(=O)[C@]1(O)Cc2c(O)c3c(c(O)c2[C@@H](O[C@H]2C[C@H](N)[C@H](O)[C@H](C)O2)C1)C(=O)c1ccccc1C3=O`: the Potency was 6.07 µM (active).

With `C[n+]1c2cc(N)ccc2cc2ccc(N)cc21` (tested in a mixture with another compound), the Potency is 6.81 µM (active). Same read-out and setting: for `Cc1cc(C(C#N)c2ccc(Cl)cc2)c(Cl)cc1NC(=O)c1cc(I)cc(I)c1O` (stereo not drawn) the value was 30.4 µM (active). Still for that read-out and setting: with `CN(C)[C@@H](CCOc1cccc2ccccc12)c1ccccc1` the figure was 6.81 µM (active). Turning to `N/C(=N\N=C\c1ccc(Cl)cc1)N/N=C/c1ccc(Cl)cc1`, the “activity change, negative = inhibition” value is -27% (inactive).

In the case of `CC(=O)Oc1ccccc1C(=O)Nc1ncc([N+](=O)[O-])s1`, the Potency is 12.1 µM (active). Consider `COc1cc(NS(C)(=O)=O)ccc1Nc1c2ccccc2nc2ccccc12`, for which the Potency was 0.961 µM (active).

Turning to `CN[C@H]1CC[C@@H](c2ccc(Cl)c(Cl)c2)c2ccccc21`, the Potency was 19.2 µM (active). `Oc1c(Cl)cc(Cl)c(Cl)c1Cc1c(O)c(Cl)cc(Cl)c1Cl`: the Potency is 1.21 µM (active). In the case of `Cc1cn([C@H]2C[C@H](N=[N+]=[N-])[C@@H](CO)O2)c(=O)[nH]c1=O`, the Potency is 0.271 µM (active). For the compound `c1ccc2c(c1)Sc1ccccc1N2CC1CN2CCC1CC2` (stereo not drawn), the Potency was 27.1 µM (active). On the same count and under the same terms, for `CN1CCC(=C2c3ccccc3CCc3sccc32)CC1` the value was 27.1 µM (active). The same measure, in the same setting: for `CC(C)OC(=O)[C@H](C)N[P@](=O)(CO[C@H](C)Cn1cnc2c(N)ncnc21)Oc1ccccc1` the value was 0.171 µM (active); for `CC(C)(C)NCC(O)COc1ccccc1C1CCCC1` (stereo not drawn), 3.41 µM (active); for `NCCNc1ccc(NCCN)c2c1C(=O)c1ccncc1C2=O`, 0.857 µM (active).

On to `Cc1c(N)nc(C(CC(N)=O)NCC(N)C(N)=O)nc1C(=O)NC(C(=O)NC(C)C(O)C(C)C(=O)NC(C(=O)NCCc1nc(-c2nc(C(=O)NCCCN[C@@H](C)c3ccccc3)cs2)cs1)C(C)O)C(O[C@@H]1O[C@@H](CO)[C@@H](O)[C@H](O)[C@@H]1O[C@H]1O[C@H](CO)[C@@H](O)[C@H](OC(N)=O)[C@@H]1O)c1cnc[nH]1` (stereo partly drawn), for which the Potency is 0.857 µM (active). Take `CC[C@@]1(O)C(=O)OCc2c1cc1n(c2=O)Cc2c-1nc1ccccc1c2/C=N/OC(C)(C)C`: the Potency is 0.0857 µM (active). As for `COc1cc2c(cc1Cc1cccc(Cl)c1F)c(=O)c(C(=O)O)cn2[C@H](CO)C(C)C`, the Potency was 0.0607 µM (active).

With `CCN(CC)Cc1cc(Nc2ccnc3cc(Cl)ccc23)ccc1O`, the Potency is 8.57 µM (active).
